Experimental data as given in PubChem BioAssay (Tox21).
Inconclusive results are not listed. Calls of active or inactive are those of the source. Calls follow the shape of the dose curve; as a rule, active = well fitted cell-killing curve with a large enough effect in the repeat runs; inconclusive = weak or mixed curves, or effect the other way; inactive = flat fitted curve, though single readings scatter.

Experiment: qHTS assay to identify small molecule antagonists of the androgen receptor (AR) signaling pathway using the MDA cell line in the presence of 0.5 nM R1881 - cell viability counter screen (AID 1259242); also: nearly all actives have a fitted effect of over 45% in size
Details: MDA-kb2 viability, CellTiter-Fluor protease fluorescence, 16 h; series mostly up to 92.4 µM
Source text: U.S. Tox21 Program National Center for Advancing Translational Sciences [NCATS] NIH Chemical Genomics Center [NCGC] U.S. Environmental Protection Agency [EPA] National Institutes of Environmental Health Sciences [NIEHS] National Toxicology Program [NTP] U.S. Food and Drug Administration [FDA] Tox21 Assay Overview: Androgen receptor (AR) is an important member of the nuclear receptor family. Its signaling plays a critical role in AR-dependent prostate cancer and other androgen related diseases. Considerable attention has been given in the past decades to develop methods to study and screen for the environmental chemicals that have the potential to interfere with metabolic homeostasis, reproduction, developmental and behavioral functions. Therefore AR binding assay for screening androgen antagonists can be used to identify potential endocrine disruptors. MDA-kb2 cells (from ATCC, deposited by Wilson et al.) were used to screen for AR inhibitors against Tox21 compound libraries. These cells are human breast carcinoma cells that were stably transfected with a luciferase reporter gene under control of the MMTV promoter that contains response elements for both androgen receptor (AR) and glucocorticoid receptor (GR). The current screening for identification of AR inhibitors against Tox21 libraries used lower concentration of (0.5 nM) R1881 as a stimulator. The cytotoxicity of the Tox21 compound libraries against MDA-kb2 cell line was tested by measuring live-cell protease activity using CellTiter-Fluor assay in the same wells.
Tox21 Assay Protocol Summary: MDA-kb2 cells (cells cultured without CO2) were dispensed at 3,000 cells/well in 4 uL of culture medium into white wall/solid-bottom 1536-well plates (Corning Life Sciences, Corning, NY) using a Multidrop Combi (ThermoFisher Scientific, Waltham, MA) dispenser. After the assay plates were incubated at a 37C and 0% CO2 for 5 hr, 23 nL of compounds dissolved in DMSO, positive controls or DMSO only was transferred to the assay plate by a Pintool station (Kalypsys, San Diego, CA). The transfer of compounds was followed by the addition of 1 uL of 0.5 nM (final concentration) agonist (R1881)/culture medium using a Flying Reagent Dispenser (FRD, Aurora Discovery, San Diego, CA). The plates were incubated at 37C and 0% CO2 for 16 hr. For cytotoxicity assay, 1 uL of CellTiter-Fluor reagent (Promega Corporation, Madison, WI) was added to each well using the FRD and after 30 min incubation at 37C and 0% CO2, The fluorescence intensity was measured using ViewLux plate reader (PerkinElmer, Shelton, CT).

Structure (SMILES)	outcome
O=C(Oc1ccccc1)c1ccccc1	inactive
C=C(C)C(=O)Nc1ccc(Cl)c(Cl)c1	inactive
CC(=O)Nc1cccc(O)c1	inactive
Cc1ccc(N(C)C)cc1	inactive
CCCCCC/C(C=O)=C\c1ccccc1	inactive
CN(C)CCC(c1ccc(Cl)cc1)c1ccccn1 (stereo not given)	inactive
O=C(CC(C(=O)OC1CCCCC1)S(=O)(=O)O)OC1CCCCC1 (stereo not given)	inactive
Oc1cccc2ccccc12	inactive
CCCCCCCC(=O)OC	inactive
CCC(O)OC(O)CC (stereo not given)	inactive
O=C(OCCOCCOC(=O)c1ccccc1)c1ccccc1	inactive
CCOC(=O)NNc1nncc2ccccc12	inactive
OCC(CO)(CBr)CBr	inactive
OCc1cccnc1	inactive
ON=C1CCCCC1	inactive
CCCCC(CC)COC(=O)C(C#N)=C(c1ccccc1)c1ccccc1 (stereo not given)	inactive
CC(=O)CC(=O)Nc1ccccc1C	inactive
CC(C)CC(=O)CC(C)C	inactive
c1ccc2c(c1)ccc1ccccc12	inactive
O=C(O)c1ccccc1C(c1ccc(O)cc1)c1ccc(O)cc1	inactive

Structure (SMILES)	outcome
COc1ccc2cc([C@H](C)C(=O)O)ccc2c1	inactive
CCC(O)OCCCOC (stereo not given)	inactive
O=C(O)c1ccc2c(c1)C(=O)OC2=O	inactive
CCCCCCOCCO	inactive
OC[C@H]1O[C@@](CO)(O[C@H]2O[C@H](CO)[C@@H](O)[C@H](O)[C@H]2O)[C@@H](O)[C@@H]1O	inactive
CCc1cccc(C)c1N	inactive
CC(=O)Nc1ccccc1	inactive
C=C(C)C(=O)O[C@H]1C[C@@H]2CC[C@@]1(C)C2(C)C	inactive
Cc1cccnc1	inactive
CCCCC(CC)COC(=O)CS (stereo not given)	inactive
OCCOCCN1CCN(C2=Nc3ccccc3Sc3ccccc32)CC1	inactive
O=C(O)c1cc(O)c(O)c(O)c1	inactive
CCCCCCCCCCCCS	inactive
NNc1nncc2ccccc12	inactive
CCCCCCCCC/C=C/CC1CC(=O)OC1=O (stereo not given)	inactive
O=c1[nH]c(=O)n([C@H]2C[C@H](O)[C@@H](CO)O2)cc1Br	inactive
O=C(O)c1cc(C(=O)O)cc(S(=O)(=O)O)c1	inactive
FC(F)(F)c1ccc(Cl)c(Cl)c1	inactive
CCCCCC(N)=O	inactive
COc1ccc(Nc2ccccc2)c(C)c1	inactive
